The text below walks through data of PubChem BioAssay AID881 (National Center for Advancing Translational Sciences (NCATS), 2007).

Each structure is given as a SMILES string. Screen size: about 110,000 compounds; about 610 (0.55%) were called active. Roughly 3% stayed inconclusive and do not appear here. The list comes from a sample in which actives are over-represented; it also holds similar structures and randomly drawn compounds. A call without a number means that no potency is given here. Values without a mark were called inactive. The call rests on the fitted dose curve; in most records, active means well fitted inhibition curve with a large enough effect; inconclusive means small, poorly fitted or top-dose-only effect; inactive means no such curve, though single readings can be large or run the other way.
Potency means the concentration at half of the fitted maximal effect.

Sequence of Polyunsaturated fatty acid lipoxygenase ALOX15B (Homo sapiens) (O15296 whole entry, looked up): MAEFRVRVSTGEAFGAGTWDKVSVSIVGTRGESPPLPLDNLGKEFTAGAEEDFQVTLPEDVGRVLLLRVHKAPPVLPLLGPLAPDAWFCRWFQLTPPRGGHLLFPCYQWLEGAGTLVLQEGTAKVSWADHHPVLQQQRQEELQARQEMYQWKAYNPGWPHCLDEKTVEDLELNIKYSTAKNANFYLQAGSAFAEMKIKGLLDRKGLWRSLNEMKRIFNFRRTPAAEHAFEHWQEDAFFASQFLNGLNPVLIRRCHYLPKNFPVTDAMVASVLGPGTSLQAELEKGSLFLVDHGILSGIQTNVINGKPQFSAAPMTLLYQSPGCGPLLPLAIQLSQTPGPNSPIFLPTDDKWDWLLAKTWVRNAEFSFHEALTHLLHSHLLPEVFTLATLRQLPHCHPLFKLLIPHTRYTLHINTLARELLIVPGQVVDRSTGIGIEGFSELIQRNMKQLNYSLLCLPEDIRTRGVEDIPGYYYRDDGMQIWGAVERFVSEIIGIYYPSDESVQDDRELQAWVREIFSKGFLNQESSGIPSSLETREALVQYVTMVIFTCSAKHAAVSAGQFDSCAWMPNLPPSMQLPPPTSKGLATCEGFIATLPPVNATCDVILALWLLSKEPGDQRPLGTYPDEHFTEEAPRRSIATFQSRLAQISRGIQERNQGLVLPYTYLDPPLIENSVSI

In the test the target is Polyunsaturated fatty acid lipoxygenase ALOX15B (Homo sapiens) (UniProt O15296). The test is described as follows: qHTS Assay for Inhibitors of 15-hLO-2 (15-human lipoxygenase 2). Further: nearly all actives have a fitted effect of over 60% in size. To be noted: purified 15hLO-2, xylenol orange hydroperoxide absorbance; series mostly up to 57.1 µM. Summed up:
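Purified human 15hLO-2 (50 nM final) preincubated with compounds 15 min at room temperature in 25 mM Hepes pH 7.5, 0.01% Triton X-100, then 45 uM arachidonic acid added for 90 min; hydroperoxide detected via ferrous/xylenol orange, 573/405 nm absorbance ratio.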
With `COc1cc(C(=O)N2CCOCC2)cc(OC)c1OC`, the activity change, negative = inhibition is 5.48% [at 0.0915 µM].
Take `N#C/C(=C\c1ccccc1)c1n[nH]c(Cn2cncn2)n1`: the activity change, negative = inhibition entry is “inactive”.
On the same count and under the same terms, the result for `COc1ccc(Nc2nc(=O)[nH]nc2C)cc1` reads “inactive”.
In the case of `Cc1ccnc(-n2sc3ccccc3c2=O)n1`, the Potency was 7.94 µM (active).
`COCc1cc(C(C)=O)ccc1OC`: the activity change, negative = inhibition entry is “inactive”.
Still for that read-out and setting: the result for `O=C(CCc1ccc(S(=O)(=O)N2CCOCC2)cc1)Nc1ccc2ccccc2c1` reads “inactive”; that for `CC1O[C@@H](Oc2c(-c3ccc(O)c(O)c3)oc3cc(O)cc(O)c3c2=O)C(O)C(O)C1O` (stereo not given in full), “inactive”.
Consider `Cc1c(Br)cc(C(=O)N2CCCCCC2)c(C)c1C`, for which the activity change, negative = inhibition entry was “inactive”.
Turning to `O=C(c1ccccc1)N1CCN(c2ccc([N+](=O)[O-])c(NCc3ccco3)c2)CC1`, the activity change, negative = inhibition result is “inactive”.
`CCCCN1C(=O)/C(=C2/C=CC=CN2C)SC1=S`: the activity change, negative = inhibition result was “inactive”.
As for `COCc1cc(=O)[nH]c2cc(NC(=O)C(F)(F)F)c(C)cc12`, the activity change, negative = inhibition result was “inactive”.
With `Oc1cc2c(cc1O)CN(C(=S)NCCc1ccc(Cl)cc1)CCC2`, the Potency was 12.6 µM (active).
Consider `COc1cnc(SCc2ccc(Cl)c(Cl)c2)nc1Cl`, for which the activity change, negative = inhibition result was “inactive”.
Regarding `CCCCN(CC)CCNC(=O)c1[nH]c(C)c(C(C)=O)c1C`, the activity change, negative = inhibition result is “inactive”.
For the compound `CCN1CCN(C(=O)/C=C\C(=O)O)CC1`, the activity change, negative = inhibition entry is “inactive”.
Regarding `Cc1ccc(-c2cccc([C@H]3[C@@H]4C=CC[C@@H](C)[C@@H]4C(=O)N3Cc3ccccc3)c2)cc1`, the activity change, negative = inhibition was 17.8% [at 0.0915 µM].
As for `Cc1cccc(-c2cc(=O)c3cc(C)ccc3o2)c1`, the activity change, negative = inhibition result was “inactive”.
Regarding `CCCNC(=O)NCc1ccc(N2CCCC2=O)cc1`, the activity change, negative = inhibition entry is “inactive”.
Still for that read-out and setting: to `O=C1CCC[C@@H]2CC(N3CCCCC3)C[C@@H]3CCN1[C@H]23` (stereo not given in full) belongs -0.97% [at 0.0915 µM]; to `C=C(C)CSc1nnc(-c2ccc(C)cc2)n1N`, “inactive”.
`Cc1nnc(NC(=O)CSc2nc(C3CCCCC3)nc3ccccc23)s1`: the activity change, negative = inhibition result is “inactive”.
On the same count and under the same terms, the result for `CCc1c(O)nc(SCC(=O)Nc2ccccc2)n(C(C)CC)c1=O` (stereo not given) reads “inactive”; that for `CCc1ccc(C(=O)CSc2nnc(C)c(=O)[nH]2)cc1`, “inactive”.
Consider `CCOc1ccc(N=Cc2c(O)n(-c3cccc(C)n3)c(=O)c3ccccc23)cc1`, for which the activity change, negative = inhibition entry is “inactive”.
For the compound `C(=N/N1CCN(c2ccccc2)CC1)/c1cccs1`, the activity change, negative = inhibition entry was “inactive”.
As for `CCc1c(C)[nH]c(=S)c(C#N)c1C`, the Potency was 31.6 µM (active).
Take `COc1ccc(C(=O)NNC(=O)c2cnccn2)cc1[N+](=O)[O-]`: the activity change, negative = inhibition entry is “inactive”.
The same measure, in the same setting: to `CC(C)NS(=O)(=O)c1ccc(NC(=O)C2CCCCC2)cc1` belongs “inactive”; to `COc1ccc(N2CCN(C(=O)CNC(=O)c3ccc(C(C)(C)C)cc3)CC2)cc1`, “inactive”; to `NNc1nnc(NN)c2ccccc12`, 35% [at 0.0915 µM].
Still for that read-out and setting: the result for `COc1cc(OC)c2c(-c3cccc(-c4cccc(N)c4)c3)cc(=O)oc2c1` reads 3.54% [at 0.0915 µM]; that for `CCCn1c(C(Cc2ccccc2)NC(=O)COC)nc2ccccc21` (stereo not given), “inactive”; that for `O=C(NCc1ccc2c(c1)OCO2)C12CC3CC(CC(C3)C1)C2`, “inactive”.
On the same count and under the same terms, to `C=CCC1CCC(=O)N2CCCC12` (stereo not given) belongs -5.32% [at 0.0915 µM]; to `CCN(CC)c1ccc(NC(=O)c2ccc(Cl)nc2)cc1`, “inactive”; to `CN=C1SC(CC(=O)Nc2ccc(C(=O)O)cc2)C(=O)N1C` (stereo not given), “inactive”.
For the compound `CCN(CC)C(=O)CSc1nnc(-c2cccc(OC)c2)o1`, the activity change, negative = inhibition result is “inactive”.
As to `Cc1cnc(NC(=O)CSc2nnc(C)s2)s1`, the activity change, negative = inhibition entry was “inactive”.
For `CNC(=O)c1nnc(Cc2ccc(Cl)cc2)o1`, the activity change, negative = inhibition result is “inactive”.
As for `COc1ccc(-c2c(C)cc3oc(=O)cc(-c4ccccc4)c3c2C)cc1C=O`, the activity change, negative = inhibition was -27.8% [at 0.0915 µM].
Regarding `COc1cccc2c1OCC(C(=O)NCc1ccc(Cl)cc1Cl)=C2`, the activity change, negative = inhibition entry was “inactive”.
Same read-out and setting: to `Cc1nc(NC2=NC(C(=O)Nc3ccc(Cl)cc3)CC(=O)N2)nc2ccccc12` (stereo not given) belongs “inactive”; to `O=c1onc(-c2cccs2)n1Cc1ccccc1`, “inactive”.
On the same count and under the same terms, the result for `O=[N+]([O-])c1cccc(-c2nnc3c4ccccc4c4ccccc4n23)c1` reads “inactive”; that for `CC(=O)c1cccc(NC(=O)C2CCCN2S(=O)(=O)c2cccc3nsnc23)c1` (stereo not given), “inactive”.
Still for that read-out and setting: the result for `Cc1cccc([C@H]2[C@@H]3C=CC[C@@H](C)[C@@H]3C(=O)N2Cc2ccccc2)c1` reads -6.63% [at 0.0915 µM]; that for `CC1=C(/C=C/C(C)=C/C=C/C(C)=C/C=C/C=C(C)/C=C/C=C(C)/C=C/C(=O)[C@]2(C)C[C@@H](O)CC2(C)C)C(C)(C)C[C@H](O)C1`, 24.6% [at 0.0915 µM].
Consider `COc1ccc(OC)c(Nc2nc(-c3ccc(O)c(O)c3)cs2)c1`, for which the Potency was 12.6 µM (active).
On to `COc1ccc(N(CC(=O)NC2CCCCC2)S(=O)(=O)c2c(C)[nH]c(=O)[nH]c2=O)cc1`, for which the activity change, negative = inhibition entry is “inactive”.
On the same count and under the same terms, the result for `CCOC(=O)C1=C(C)c2ccccc2OC1C(=O)OCC` (stereo not given) reads -11.3% [at 0.0915 µM].
